Results on 67 molecules are retold here after PubChem BioAssay AID1259343 (VanderVen Lab, College of Veterinary Medicine, Cornell …, 2017).

Screen size: about 6,200 compounds; about 2,900 (47%) were called active. The set was probably picked from earlier hits. This is one part of the list. A number with no mark means an inactive call. Cut-off read from the data, not from the text of the source: active = inhibition above about 50%; inactive = the rest.

This assay is described as follows: Mycobacterium tuberculosis growth inhibition, primary screen (AID 1259343). Particulars: inhibition: at 10 µM, active compounds read high; outcome: 10 uM.
As a reminder, the inhibition is the drop in the measured response relative to a control, in per cent. As to `Fc1cccc(NCCc2ccc(-n3cccn3)cc2)n1`, the inhibition is 67.5% (active). On to `CC1CCN(S(=O)(=O)NC(C)c2ccc(F)cc2)CC1` (configuration not stated), for which the inhibition was 17.4%. As for `CC(C(O)c1ccccc1)N(C)C(=O)c1ccccc1` (configuration not stated), the inhibition was 1.34%.

With `COC(=O)c1ccc(NS(=O)(=O)c2ccccc2Br)s1`, the inhibition is 43.4%. On to `COc1ccc(Nc2nc3c(C)cccn3c(=O)c2/C=N\Nc2ccccc2)cc1`, for which the inhibition is 88.8% (active). With `CC1CCc2c(sc3nc(CN(Cc4ccccc4)CC(O)COCc4ccccc4)[nH]c(=O)c23)C1` (configuration not stated) the figure was 17.2%. For the molecule `N#Cc1ccccc1Sc1ccc(C(N)=O)cc1`, the inhibition is -41.2%. Turning to `COc1ccccc1-c1noc2nc(OCc3ccccc3)ccc12`, the inhibition was 95.3% (active). With `Cc1ccc(CSc2nc(CC(=O)NCc3ccccc3)cs2)cc1`, the inhibition is 62.1% (active). In the case of `CC(NC(=O)c1cc(Cl)ccc1NS(C)(=O)=O)c1ccc2c(c1)OCO2` (configuration not stated) it was 7.73%. Consider `Cc1nc(N)sc1N=Nc1ccc(Br)cc1`, for which the inhibition is 23.2%. In the case of `O=C(NCc1cccc(-c2ncc(-c3ccc(F)cc3)[nH]2)c1)c1cccs1`, the inhibition was 22.9%. As to `Cc1cc(Br)ccc1NCc1ccc(C#N)cc1`, the inhibition was 35.3%. Take `CN(C)CC/C=C1\c2ccccc2Sc2ccc(Cl)cc21`: the inhibition was 90.1% (active). Turning to `CC(C)N1C(=O)C(=NN2C(=O)CSC2=S)c2ccccc21`, the inhibition is -42.2%. In the case of `Cc1cccc(-c2nc(C)c(Cc3ccccc3)c(N3CCNCC3)n2)c1`, the inhibition is 101% (active).

In the case of `Clc1cccc(CSc2nnc(-c3ccc4c(c3)OCO4)o2)c1`, the inhibition is 41.6%. For the molecule `Cc1nc(-n2nc(-c3ccco3)cc2NC(=O)CC(C)C)[nH]c(=O)c1C`, the inhibition is 101% (active).

As for `O=[N+]([O-])c1ccc(Oc2ccc([N+](=O)[O-])cc2)cc1`, the inhibition is 98.6% (active).

Turning to `c1csc(-c2noc(CN3CCCC(c4nc5ccccc5o4)C3)n2)c1` (configuration not stated), the inhibition result is “inactive”. As for `CCOC(=O)CNC(=O)CSc1ncnc2c1nnn2-c1ccc(OC)cc1`, the inhibition was -7.53%. Regarding `Cc1sc(NC(=O)C2CC2)c(C(=O)N2CCc3ccccc32)c1C`, the inhibition is -6.91%. With `O=[N+]([O-])c1ccc(Cl)c(S(=O)(=O)Nc2ccc(F)cc2Cl)c1`, the inhibition is 78.2% (active). In the case of `COc1ccc(Cc2nc(-c3ccc(Br)cc3)no2)cc1` it was -10.8%; in that of `c1ccc2[nH]c(-c3ccc(OCc4nc(CC5CC5)no4)cc3)nc2c1`, 10.7%; in that of `Cc1cc(=O)[nH]c(-n2nc(C)cc2NC(=O)c2cc(C(F)(F)F)cc(C(F)(F)F)c2)n1`, 98.3% (active).

As to `CCCCNC(=O)NCC12CC3CC(CC(C3)C1)C2`, the inhibition is 74.1% (active). As to `Cc1nc(-c2c[nH]c(C(=O)NC3CCC4CCCC4C3)c2)cs1` (configuration not stated), the inhibition is 87.9% (active). Turning to `COCCc1noc(C2CC2c2ccc(C)s2)n1` (configuration not stated), the inhibition is 90.7% (active). Take `O=C(c1cnn(-c2ccc(F)cc2)c1)c1ccccc1O`: the inhibition is 42.7%. For the molecule `Nc1ccc(N=Nc2ccccc2)c(N)n1`, the inhibition was 93.8% (active). Take `CCN1CCc2c(sc(NC(=O)c3ccccc3)c2-c2nc3ccccc3s2)C1`: the inhibition is 100% (active). In the case of `Cc1ccc(C=NNC(=S)NC(C)C)o1` it was 54.2% (active); in that of `O=C(c1cc(-c2cccs2)on1)N1CCCC1`, 51.3% (active); in that of `Cc1cc(NC(=O)CN2CCN(CC3CCCO3)CC2)ccc1Cl` (configuration not stated), 66.5% (active). With `COc1ccc(CN(C)C(=O)Nc2ccc(C)cc2)c(OC)c1` the figure was -33.2%; with `COc1cccc(-c2ccc(NC(=O)C3CCCN(Cc4nccs4)C3)cc2)c1` (configuration not stated), 48.2%; with `O=C(Cc1cc(-c2ccc(F)cc2)on1)N1CCCc2ccccc21`, 56.2% (active).

Consider `N#Cc1c(NC(=O)c2ccc([N+](=O)[O-])s2)sc2c1CCCC2`, for which the inhibition is 99.4% (active). Consider `C(#Cc1ccccc1)CN1CCN(C/C=C/c2ccccc2)CC1`, for which the inhibition was 80.2% (active). With `O=C(O)c1ccc(CN2CCc3cc(-n4cccn4)cnc32)cc1` the figure was 26.6%.

Consider `O=C(O)C1CC=CCC1C(=O)Nc1ccc(N2CCN(c3cccc(Cl)c3Cl)CC2)cc1` (configuration not stated), for which the inhibition is 21.6%. On to `COc1cccc(OC)c1OCCCOc1ccc(Cl)cc1Cl`, for which the inhibition is 89.4% (active).

`OC(c1cc(C(F)(F)F)nc2c(C(F)(F)F)cccc12)C1CCCCN1` (configuration not stated): the inhibition was 78.8% (active). On to `O=c1cccnn1CCNS(=O)(=O)c1ccc(Cl)s1`, for which the inhibition is 99.9% (active). With `CN(C)c1ccc(N=C2N=C(Nc3ccc(N(C)C)cc3)c3ccccc32)cc1`, the inhibition was 44.8%. For `CNC(=S)Nc1ccc(N2CCOCC2)cc1`, the inhibition was 101% (active). As to `Fc1ccc(-c2cc(CNc3nccc(C4CCCC4)n3)no2)cc1`, the inhibition was 44.8%. Consider `CCOC(=O)c1ccc(NC(=O)c2cc3cc([N+](=O)[O-])ccc3oc2=N)cc1`, for which the inhibition is 62.9% (active). With `O=S(=O)(Nc1nc2ccccc2s1)c1ccccc1` the figure was 57.6% (active); with `CC(C)CCNC(=O)c1csc(-c2ccccc2)n1`, -48.7%; with `COC(=O)c1cc(-c2ccc(C)cc2)on1`, 88.9% (active). Regarding `CN(C)S(=O)(=O)n1cc(/C=C/c2nc(N)nc(-c3ccccc3O)n2)c2ccccc21`, the inhibition is 13.7%.

`COc1cc(/C=C/C(=O)O)ccc1O`: the inhibition is 37.7%.

Regarding `O=C(C1=C(O)C(=O)N(c2ncccn2)C1c1ccc(Cl)c(Cl)c1)c1ccco1` (configuration not stated), the inhibition is -2.77%. In the case of `COC(=O)C1=C(NC(=O)c2cccs2)CCS1` it was -17.8%; in that of `O=C(CSc1nnc(SCc2ccccc2)s1)NN=Cc1ccc([N+](=O)[O-])cc1`, 83.1% (active); in that of `COc1ccc(N=C(Nc2ccc(OC)cc2)SC)cc1`, 74.3% (active). On to `O=C(NCCc1cccc(Cl)c1)N1CCc2ccccc2C1`, for which the inhibition was 83.4% (active). For the molecule `Cn1cc(C=NNc2ccccc2)c2ccccc21`, the inhibition was -30.1%. As for `CC1CCC(NC(=O)CSc2nnc(C(C)C)o2)CC1` (configuration not stated), the inhibition is 32.9%.

`COc1ccc(NC(=O)CNc2cc3c(cc2Cl)OCCCO3)cc1Cl`: the inhibition was 92.9% (active). In the case of `O=C(CN1CCCc2cc(F)ccc21)NCc1ccco1` it was 44%; in that of `CC(C)c1ccc2c(c1)CCC1C(C)(C(N)=O)CCCC21C` (configuration not stated), 64.3% (active); in that of `Clc1ccc(C2C=C(c3ccc(Br)cc3)Nc3nnnn32)cc1` (configuration not stated), -26.6%. As for `Cc1oc2cc(OC(C)C)ccc2c(=O)c1Oc1ccccc1`, the inhibition was 8.96%. As for `COc1cccc(CN(C)C(=O)c2cc3ccccc3o2)c1OC`, the inhibition is 39.1%.
